Measured values from ChEMBL document CHEMBL1961873, “Compounds: GSK PKIS; Assays: Nanosyn kinase panel” (2012).

What was measured:
[1] = molecular target: T1, Inhibitor of nuclear factor kappa-B kinase subunit epsilon (Homo sapiens) (UniProt Q14164); conditions: at 1 µM;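 further: reported values are averaged percent inhibition figures against human IKKε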
T1 sequence (whole entry): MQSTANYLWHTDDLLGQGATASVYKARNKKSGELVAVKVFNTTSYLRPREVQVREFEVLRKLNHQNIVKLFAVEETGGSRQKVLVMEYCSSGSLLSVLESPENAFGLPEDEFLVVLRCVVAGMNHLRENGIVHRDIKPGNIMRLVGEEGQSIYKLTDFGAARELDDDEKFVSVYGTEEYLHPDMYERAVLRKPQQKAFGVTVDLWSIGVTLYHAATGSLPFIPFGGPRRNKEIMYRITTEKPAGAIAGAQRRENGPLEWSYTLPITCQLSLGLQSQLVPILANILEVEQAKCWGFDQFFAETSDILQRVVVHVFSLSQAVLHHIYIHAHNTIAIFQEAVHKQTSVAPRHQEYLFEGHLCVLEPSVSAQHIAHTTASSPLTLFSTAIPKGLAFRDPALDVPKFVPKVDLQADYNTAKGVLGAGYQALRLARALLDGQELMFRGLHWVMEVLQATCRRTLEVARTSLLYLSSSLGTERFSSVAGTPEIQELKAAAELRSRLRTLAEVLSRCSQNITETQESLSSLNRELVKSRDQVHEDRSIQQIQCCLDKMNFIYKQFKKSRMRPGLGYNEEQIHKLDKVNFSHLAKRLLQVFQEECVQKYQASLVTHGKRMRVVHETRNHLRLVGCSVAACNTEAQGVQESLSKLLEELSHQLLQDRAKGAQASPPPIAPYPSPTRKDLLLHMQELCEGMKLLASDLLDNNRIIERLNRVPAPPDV

[2] = molecular target: T2, Serine/threonine-protein kinase Nek1 (Homo sapiens) (UniProt Q96PY6); conditions: at 0.1 µM
T2 sequence (whole entry): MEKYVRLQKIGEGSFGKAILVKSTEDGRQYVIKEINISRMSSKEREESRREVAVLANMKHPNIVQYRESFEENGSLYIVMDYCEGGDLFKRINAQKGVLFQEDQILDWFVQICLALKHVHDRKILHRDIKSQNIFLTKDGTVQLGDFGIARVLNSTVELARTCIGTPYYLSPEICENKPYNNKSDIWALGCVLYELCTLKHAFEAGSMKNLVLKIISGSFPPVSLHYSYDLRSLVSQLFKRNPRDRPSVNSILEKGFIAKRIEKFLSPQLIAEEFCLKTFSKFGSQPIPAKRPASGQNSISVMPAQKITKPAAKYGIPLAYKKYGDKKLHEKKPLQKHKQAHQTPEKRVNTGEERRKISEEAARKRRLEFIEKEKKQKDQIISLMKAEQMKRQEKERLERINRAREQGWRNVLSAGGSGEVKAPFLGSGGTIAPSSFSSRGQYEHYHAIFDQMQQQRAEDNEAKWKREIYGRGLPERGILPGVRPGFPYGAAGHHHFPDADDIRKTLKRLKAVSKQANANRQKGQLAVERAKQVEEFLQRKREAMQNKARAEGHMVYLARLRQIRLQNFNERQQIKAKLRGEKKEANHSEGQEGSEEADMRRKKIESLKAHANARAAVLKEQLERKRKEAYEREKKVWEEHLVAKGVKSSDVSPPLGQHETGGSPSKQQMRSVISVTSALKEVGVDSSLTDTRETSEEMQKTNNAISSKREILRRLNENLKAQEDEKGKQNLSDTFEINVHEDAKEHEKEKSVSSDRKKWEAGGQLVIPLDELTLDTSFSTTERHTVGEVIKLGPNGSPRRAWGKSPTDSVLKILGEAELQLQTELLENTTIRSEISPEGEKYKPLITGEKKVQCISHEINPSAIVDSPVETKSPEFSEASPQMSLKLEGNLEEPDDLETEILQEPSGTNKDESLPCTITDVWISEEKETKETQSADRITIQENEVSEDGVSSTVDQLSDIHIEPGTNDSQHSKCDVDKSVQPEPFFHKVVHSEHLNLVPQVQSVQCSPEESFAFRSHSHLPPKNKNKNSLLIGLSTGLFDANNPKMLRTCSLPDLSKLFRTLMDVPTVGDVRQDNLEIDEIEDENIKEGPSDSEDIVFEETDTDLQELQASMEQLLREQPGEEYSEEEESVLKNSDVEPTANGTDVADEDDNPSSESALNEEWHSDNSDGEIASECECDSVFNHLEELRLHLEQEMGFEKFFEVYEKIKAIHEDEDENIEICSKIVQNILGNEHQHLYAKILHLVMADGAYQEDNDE

[3] = molecular target: T2, Serine/threonine-protein kinase Nek1 (Homo sapiens); conditions: at 1 µM
[4] = molecular target: T3, Serine/threonine-protein kinase Nek2 (Homo sapiens) (UniProt P51955); conditions: at 0.1 µM
T3 sequence (whole entry): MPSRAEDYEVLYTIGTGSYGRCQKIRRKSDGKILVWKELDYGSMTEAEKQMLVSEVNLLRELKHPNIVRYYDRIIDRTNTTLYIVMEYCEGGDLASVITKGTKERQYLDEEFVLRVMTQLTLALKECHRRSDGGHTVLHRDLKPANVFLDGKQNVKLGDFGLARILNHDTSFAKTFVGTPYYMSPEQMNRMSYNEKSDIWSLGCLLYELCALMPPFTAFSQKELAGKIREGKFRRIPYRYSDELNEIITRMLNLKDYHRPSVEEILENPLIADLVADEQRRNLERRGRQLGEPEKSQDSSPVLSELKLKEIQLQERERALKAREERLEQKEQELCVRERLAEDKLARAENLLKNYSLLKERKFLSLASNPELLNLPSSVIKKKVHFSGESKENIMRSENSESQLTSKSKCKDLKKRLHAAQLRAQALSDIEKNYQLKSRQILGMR

[5] = molecular target: T3, Serine/threonine-protein kinase Nek2 (Homo sapiens); conditions: at 1 µM
[6] = molecular target: Serine/threonine-protein kinase Nek6 (Homo sapiens) (UniProt Q9HC98); conditions: at 0.1 µM
Chain of Serine/threonine-protein kinase Nek6 (Homo sapiens) (Q9HC98 whole entry): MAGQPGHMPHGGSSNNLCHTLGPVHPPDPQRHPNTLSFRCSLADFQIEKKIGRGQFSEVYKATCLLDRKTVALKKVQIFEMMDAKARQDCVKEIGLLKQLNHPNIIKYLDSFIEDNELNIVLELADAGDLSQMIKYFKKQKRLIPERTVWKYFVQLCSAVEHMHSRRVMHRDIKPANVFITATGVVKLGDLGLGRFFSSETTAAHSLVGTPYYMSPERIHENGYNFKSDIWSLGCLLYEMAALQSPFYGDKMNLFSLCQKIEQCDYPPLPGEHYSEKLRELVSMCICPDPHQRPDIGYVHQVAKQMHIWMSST

[7] = molecular target: Serine/threonine-protein kinase Nek6 (Homo sapiens) (UniProt Q9HC98); conditions: at 1 µM
[8] = molecular target: Serine/threonine-protein kinase Nek7 (Homo sapiens) (UniProt Q8TDX7); conditions: at 0.1 µM
Chain of Serine/threonine-protein kinase Nek7 (Homo sapiens) (Q8TDX7 whole entry, looked up): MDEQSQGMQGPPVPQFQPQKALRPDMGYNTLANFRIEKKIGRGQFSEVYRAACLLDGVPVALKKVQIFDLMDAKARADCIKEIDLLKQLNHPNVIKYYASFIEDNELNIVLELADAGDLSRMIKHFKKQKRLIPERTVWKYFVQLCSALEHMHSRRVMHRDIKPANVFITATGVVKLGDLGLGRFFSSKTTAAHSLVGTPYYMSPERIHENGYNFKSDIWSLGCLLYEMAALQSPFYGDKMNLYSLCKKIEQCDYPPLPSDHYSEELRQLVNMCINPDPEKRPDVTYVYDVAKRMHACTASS

[9] = molecular target: Serine/threonine-protein kinase Nek7 (Homo sapiens) (UniProt Q8TDX7); conditions: at 1 µM
[10] = molecular target: T4, Serine/threonine-protein kinase Nek9 (Homo sapiens) (UniProt Q8TD19); conditions: at 0.1 µM
T4 sequence (whole entry): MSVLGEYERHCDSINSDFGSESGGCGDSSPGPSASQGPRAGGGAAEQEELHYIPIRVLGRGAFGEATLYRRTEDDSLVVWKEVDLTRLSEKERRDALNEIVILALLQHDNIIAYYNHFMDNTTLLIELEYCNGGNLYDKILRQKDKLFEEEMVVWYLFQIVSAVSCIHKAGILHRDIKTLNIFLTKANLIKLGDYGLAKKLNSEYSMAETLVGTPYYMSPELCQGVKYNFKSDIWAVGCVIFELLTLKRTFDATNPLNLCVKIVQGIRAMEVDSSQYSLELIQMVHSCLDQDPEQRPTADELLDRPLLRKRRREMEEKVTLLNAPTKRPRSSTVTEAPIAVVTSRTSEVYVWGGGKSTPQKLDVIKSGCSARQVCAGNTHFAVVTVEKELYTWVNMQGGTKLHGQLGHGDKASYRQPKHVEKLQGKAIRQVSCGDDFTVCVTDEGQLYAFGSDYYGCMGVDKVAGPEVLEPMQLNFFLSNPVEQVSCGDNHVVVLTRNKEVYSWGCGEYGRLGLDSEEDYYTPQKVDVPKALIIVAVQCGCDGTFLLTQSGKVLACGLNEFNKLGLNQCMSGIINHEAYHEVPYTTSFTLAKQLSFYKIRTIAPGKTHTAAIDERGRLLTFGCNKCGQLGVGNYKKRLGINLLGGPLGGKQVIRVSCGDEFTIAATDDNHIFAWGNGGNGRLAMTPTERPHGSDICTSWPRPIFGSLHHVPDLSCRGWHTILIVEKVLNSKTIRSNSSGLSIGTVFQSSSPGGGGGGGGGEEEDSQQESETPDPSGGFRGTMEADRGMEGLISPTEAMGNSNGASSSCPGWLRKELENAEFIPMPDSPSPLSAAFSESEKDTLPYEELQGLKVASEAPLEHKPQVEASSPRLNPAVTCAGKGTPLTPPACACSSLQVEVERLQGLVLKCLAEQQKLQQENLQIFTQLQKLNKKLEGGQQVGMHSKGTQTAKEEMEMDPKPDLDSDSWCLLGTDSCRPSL

[11] = molecular target: T4, Serine/threonine-protein kinase Nek9 (Homo sapiens); conditions: at 1 µM
[12] = molecular target: Serine/threonine-protein kinase PLK1 (Homo sapiens) (UniProt P53350); conditions: at 0.1 µM
Chain of Serine/threonine-protein kinase PLK1 (Homo sapiens) (P53350 whole entry): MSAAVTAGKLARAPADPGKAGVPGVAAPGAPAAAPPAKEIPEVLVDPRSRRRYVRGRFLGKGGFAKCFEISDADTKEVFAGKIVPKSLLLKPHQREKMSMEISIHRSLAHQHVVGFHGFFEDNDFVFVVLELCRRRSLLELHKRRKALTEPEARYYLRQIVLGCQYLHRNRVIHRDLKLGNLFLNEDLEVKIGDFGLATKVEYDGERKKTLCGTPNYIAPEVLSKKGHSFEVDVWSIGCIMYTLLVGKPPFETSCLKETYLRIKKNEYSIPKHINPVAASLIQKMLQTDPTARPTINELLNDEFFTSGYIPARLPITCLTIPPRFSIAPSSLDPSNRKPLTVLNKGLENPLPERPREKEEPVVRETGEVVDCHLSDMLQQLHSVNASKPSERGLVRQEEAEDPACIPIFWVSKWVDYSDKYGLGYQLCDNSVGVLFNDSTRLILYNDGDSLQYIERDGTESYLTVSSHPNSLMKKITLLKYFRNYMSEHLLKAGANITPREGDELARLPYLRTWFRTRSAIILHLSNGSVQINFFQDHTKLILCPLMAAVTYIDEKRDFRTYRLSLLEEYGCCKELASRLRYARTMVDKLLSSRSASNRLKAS

[13] = molecular target: Serine/threonine-protein kinase PLK1 (Homo sapiens) (UniProt P53350); conditions: at 1 µM
[14] = molecular target: T5, Dual specificity protein kinase TTK (Homo sapiens) (UniProt P33981); conditions: at 0.1 µM
T5 sequence (whole entry): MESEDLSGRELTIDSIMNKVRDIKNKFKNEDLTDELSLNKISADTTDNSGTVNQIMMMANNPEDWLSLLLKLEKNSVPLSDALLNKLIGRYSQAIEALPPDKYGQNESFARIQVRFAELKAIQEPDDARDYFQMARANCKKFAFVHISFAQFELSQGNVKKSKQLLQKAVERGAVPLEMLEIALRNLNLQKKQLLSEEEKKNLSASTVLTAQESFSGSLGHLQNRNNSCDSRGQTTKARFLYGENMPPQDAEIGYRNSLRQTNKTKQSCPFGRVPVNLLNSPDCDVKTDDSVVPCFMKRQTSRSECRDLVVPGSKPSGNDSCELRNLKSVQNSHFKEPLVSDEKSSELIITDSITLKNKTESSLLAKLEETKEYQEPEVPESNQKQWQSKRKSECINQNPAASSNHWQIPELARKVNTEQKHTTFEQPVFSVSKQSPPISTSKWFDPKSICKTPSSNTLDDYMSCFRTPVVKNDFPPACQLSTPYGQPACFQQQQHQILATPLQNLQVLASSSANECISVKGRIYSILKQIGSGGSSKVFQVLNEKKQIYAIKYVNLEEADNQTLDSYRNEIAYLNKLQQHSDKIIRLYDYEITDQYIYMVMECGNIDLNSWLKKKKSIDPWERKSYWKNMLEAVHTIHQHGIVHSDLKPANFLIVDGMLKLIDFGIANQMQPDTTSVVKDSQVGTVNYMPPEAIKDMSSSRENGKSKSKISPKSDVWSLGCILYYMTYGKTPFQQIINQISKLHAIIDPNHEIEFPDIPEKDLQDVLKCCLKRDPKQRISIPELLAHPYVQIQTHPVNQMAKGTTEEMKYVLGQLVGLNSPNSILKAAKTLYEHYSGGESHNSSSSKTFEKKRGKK

[15] = system: T6, Receptor-type tyrosine-protein kinase FLT3 (Homo sapiens), P36888 [D835Y]; conditions: at 1 µM
T6 sequence (whole entry): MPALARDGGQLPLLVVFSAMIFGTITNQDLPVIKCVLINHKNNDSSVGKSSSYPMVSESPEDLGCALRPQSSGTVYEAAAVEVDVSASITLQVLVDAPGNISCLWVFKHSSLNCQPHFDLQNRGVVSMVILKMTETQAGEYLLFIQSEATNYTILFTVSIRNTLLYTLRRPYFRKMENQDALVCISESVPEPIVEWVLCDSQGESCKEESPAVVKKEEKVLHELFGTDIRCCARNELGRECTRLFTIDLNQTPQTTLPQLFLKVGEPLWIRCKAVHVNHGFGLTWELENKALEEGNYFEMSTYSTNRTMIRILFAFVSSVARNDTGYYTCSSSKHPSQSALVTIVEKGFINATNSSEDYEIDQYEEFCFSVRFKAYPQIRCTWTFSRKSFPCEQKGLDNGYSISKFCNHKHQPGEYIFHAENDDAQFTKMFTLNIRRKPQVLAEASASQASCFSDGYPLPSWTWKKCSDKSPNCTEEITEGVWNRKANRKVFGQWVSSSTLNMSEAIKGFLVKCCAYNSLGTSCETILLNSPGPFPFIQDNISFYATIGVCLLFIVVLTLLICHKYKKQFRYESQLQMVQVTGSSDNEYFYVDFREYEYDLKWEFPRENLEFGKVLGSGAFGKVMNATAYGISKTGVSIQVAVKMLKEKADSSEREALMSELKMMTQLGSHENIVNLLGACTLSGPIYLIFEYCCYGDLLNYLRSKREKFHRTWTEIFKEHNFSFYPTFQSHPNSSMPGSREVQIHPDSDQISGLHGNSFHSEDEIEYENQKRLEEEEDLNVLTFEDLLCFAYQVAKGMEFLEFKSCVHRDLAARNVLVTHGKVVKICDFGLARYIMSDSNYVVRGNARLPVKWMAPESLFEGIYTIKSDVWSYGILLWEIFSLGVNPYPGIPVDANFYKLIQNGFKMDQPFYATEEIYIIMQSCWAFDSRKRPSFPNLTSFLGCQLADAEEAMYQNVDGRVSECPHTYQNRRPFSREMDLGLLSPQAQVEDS

[16] = molecular target: Vascular endothelial growth factor receptor 3 (Homo sapiens) (UniProt P35916); conditions: at 0.1 µM
Chain of Vascular endothelial growth factor receptor 3 (Homo sapiens) (P35916 whole entry): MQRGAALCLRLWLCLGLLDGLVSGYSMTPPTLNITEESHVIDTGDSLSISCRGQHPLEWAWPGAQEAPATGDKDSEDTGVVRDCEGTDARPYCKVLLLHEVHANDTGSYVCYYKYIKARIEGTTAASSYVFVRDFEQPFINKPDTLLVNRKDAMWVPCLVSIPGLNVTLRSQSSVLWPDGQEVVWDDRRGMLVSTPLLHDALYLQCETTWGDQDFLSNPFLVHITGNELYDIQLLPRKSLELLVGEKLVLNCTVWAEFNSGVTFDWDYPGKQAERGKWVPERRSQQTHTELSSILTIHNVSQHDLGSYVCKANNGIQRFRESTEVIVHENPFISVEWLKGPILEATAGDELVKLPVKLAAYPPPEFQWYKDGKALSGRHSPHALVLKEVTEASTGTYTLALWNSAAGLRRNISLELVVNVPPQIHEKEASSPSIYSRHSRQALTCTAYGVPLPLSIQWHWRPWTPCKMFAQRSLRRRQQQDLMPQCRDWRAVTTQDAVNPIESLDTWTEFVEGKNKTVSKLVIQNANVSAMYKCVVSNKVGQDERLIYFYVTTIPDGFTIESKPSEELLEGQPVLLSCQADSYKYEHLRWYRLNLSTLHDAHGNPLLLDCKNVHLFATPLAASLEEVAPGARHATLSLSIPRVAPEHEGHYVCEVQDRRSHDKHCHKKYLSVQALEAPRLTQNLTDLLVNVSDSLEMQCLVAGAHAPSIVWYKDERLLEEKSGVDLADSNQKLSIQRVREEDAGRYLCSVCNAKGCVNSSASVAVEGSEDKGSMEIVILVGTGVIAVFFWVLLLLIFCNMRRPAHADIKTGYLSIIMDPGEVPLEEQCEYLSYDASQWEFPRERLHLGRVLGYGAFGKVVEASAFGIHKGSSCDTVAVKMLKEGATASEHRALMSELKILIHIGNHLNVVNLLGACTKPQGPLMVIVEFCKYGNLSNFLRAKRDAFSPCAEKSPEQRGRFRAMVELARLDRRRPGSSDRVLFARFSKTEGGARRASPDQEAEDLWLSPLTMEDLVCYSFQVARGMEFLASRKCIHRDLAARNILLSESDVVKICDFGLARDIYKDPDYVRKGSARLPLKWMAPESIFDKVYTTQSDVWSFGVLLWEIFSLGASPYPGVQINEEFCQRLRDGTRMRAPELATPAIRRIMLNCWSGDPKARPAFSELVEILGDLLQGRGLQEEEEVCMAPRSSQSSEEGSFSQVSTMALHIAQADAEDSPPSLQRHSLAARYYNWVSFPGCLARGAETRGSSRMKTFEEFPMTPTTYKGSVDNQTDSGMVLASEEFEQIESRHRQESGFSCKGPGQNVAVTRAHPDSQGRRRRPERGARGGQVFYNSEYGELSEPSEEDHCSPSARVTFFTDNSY

[17] = molecular target: Vascular endothelial growth factor receptor 3 (Homo sapiens) (UniProt P35916); conditions: at 1 µM
[18] = molecular target: Macrophage colony-stimulating factor 1 receptor (Homo sapiens) (UniProt P07333); conditions: at 0.1 µM
Chain of Macrophage colony-stimulating factor 1 receptor (Homo sapiens) (P07333 whole entry): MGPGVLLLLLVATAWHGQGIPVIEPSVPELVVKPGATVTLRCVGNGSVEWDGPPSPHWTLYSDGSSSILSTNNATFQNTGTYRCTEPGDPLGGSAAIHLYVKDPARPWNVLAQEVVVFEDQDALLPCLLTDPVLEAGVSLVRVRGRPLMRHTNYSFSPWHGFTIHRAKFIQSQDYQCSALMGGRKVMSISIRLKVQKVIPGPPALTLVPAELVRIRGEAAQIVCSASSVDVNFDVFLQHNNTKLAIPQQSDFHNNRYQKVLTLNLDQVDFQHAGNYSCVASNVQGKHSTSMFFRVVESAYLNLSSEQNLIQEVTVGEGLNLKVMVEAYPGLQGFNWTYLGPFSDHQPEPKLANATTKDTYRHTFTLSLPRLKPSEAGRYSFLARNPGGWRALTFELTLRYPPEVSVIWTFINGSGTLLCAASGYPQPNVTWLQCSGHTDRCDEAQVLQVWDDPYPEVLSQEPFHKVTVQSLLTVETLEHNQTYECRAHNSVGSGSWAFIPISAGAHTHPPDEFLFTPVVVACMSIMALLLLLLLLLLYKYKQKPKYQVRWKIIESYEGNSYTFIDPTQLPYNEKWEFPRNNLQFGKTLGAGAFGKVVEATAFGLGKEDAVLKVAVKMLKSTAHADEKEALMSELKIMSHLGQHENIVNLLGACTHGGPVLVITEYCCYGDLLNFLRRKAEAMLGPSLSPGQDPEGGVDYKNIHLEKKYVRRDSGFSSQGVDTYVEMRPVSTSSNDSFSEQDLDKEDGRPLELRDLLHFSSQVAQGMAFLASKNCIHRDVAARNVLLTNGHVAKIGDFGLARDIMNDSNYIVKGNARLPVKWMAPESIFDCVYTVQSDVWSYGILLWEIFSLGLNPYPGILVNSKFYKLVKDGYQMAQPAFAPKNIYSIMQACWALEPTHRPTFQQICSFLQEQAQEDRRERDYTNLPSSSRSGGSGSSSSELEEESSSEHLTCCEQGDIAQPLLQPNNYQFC

[19] = molecular target: Macrophage colony-stimulating factor 1 receptor (Homo sapiens) (UniProt P07333); conditions: at 1 µM
[20] = molecular target: Tyrosine-protein kinase Fyn (Homo sapiens) (UniProt P06241); conditions: at 0.1 µM
Chain of Tyrosine-protein kinase Fyn (Homo sapiens) (P06241 2-537 limits assumed): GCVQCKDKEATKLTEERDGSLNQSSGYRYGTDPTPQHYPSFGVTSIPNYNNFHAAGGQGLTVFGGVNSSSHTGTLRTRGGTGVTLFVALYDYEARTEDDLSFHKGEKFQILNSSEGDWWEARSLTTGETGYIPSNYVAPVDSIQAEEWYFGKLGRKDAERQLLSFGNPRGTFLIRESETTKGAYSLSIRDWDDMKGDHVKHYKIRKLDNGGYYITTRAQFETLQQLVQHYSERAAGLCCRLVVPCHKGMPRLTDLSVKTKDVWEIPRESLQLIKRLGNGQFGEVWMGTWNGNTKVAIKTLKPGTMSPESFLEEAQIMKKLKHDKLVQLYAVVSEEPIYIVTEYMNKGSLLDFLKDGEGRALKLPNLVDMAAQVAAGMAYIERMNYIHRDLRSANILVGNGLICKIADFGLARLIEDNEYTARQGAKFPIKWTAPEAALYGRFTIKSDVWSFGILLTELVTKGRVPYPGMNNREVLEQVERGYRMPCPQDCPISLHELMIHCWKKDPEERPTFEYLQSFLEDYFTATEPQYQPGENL

Structure (SMILES)	inhibition [1]	inhibition [2]	inhibition [3]	inhibition [4]	inhibition [5]	inhibition [6]	inhibition [7]	inhibition [8]	inhibition [9]	inhibition [10]	inhibition [11]	inhibition [12]	inhibition [13]	inhibition [14]	inhibition [15]	inhibition [16]	inhibition [17]	inhibition [18]	inhibition [19]	inhibition [20]
Cc1ccc2c(-c3ccnc(Nc4ccccc4)n3)c(-c3ccc(F)cc3)nn2n1	3.29%	2.02%	2.14%	4.21%	3%	4.02%	-0.68%	2.06%	2.94%	-1.05%	5.94%	1.63%	1.62%	4.36%	-2.14%	5.68%	28.3%	10.5%	45.1%	18.7%
CC(C)COC(=O)c1ccc2c(c1)/C(=C/Nc1ccc(S(N)(=O)=O)cc1)C(=O)N2	93.4%	-1.61%	2.33%	-0.98%	0.66%	-0.45%	9.49%	0.03%	0.46%	-3.08%	0.18%	1.14%	2.98%	53.6%	86.5%	30.1%	80.6%	7.27%	45.8%	22.6%
